PubChem BioAssay AID1903 (Southern Research Specialized Biocontainment Screening …, 2009)
About 1,200 (0.39%) of roughly 310,000 compounds were called active. How the calls were made is not given here. Not all results are given here. Results with a measured potency or affinity are listed apart.

What follows are compounds tested against Large T antigen (Simian virus 40) (UniProt P03070) (assay: SV40 large T antigen inhibitors, biochemical (AID 1903)). Details: SV40 large T antigen ATPase/helicase inhibition assay; at 20 µM; active compounds read high.
Sequence of Large T antigen (Simian virus 40) (P03070 whole entry, looked up): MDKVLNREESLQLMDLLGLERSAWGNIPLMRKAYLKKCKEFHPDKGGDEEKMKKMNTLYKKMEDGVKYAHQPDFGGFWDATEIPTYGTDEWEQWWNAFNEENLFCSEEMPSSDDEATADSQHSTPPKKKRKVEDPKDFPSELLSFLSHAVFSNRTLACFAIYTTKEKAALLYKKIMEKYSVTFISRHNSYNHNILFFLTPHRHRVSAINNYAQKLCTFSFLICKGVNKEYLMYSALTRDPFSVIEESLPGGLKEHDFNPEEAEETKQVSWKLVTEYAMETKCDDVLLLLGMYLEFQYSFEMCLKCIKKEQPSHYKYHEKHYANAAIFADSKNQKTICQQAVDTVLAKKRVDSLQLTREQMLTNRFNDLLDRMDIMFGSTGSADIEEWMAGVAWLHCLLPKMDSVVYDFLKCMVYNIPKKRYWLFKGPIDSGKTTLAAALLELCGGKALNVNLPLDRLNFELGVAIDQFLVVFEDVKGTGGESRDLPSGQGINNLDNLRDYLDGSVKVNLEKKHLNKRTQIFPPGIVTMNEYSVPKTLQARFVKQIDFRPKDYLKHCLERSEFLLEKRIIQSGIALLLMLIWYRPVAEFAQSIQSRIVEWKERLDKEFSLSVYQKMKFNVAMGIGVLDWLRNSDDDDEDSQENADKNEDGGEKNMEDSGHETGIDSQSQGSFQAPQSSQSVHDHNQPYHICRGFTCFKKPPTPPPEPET

inhibition, inactive:
Cc1ccc(S(=O)(=O)N(C)C)cc1NC(=O)COC(=O)c1ccc2c(c1)NC(=O)CS2 2.57%
CC(CN1CCCCC1)OC(=O)c1ccc(Cl)cc1 (centres undefined) -0.49%
Cc1[nH]c2ccccc2c1-c1csc(NC(=O)CN2CCOCC2)n1 35.5%
Cc1[nH]c2ccccc2c1-c1csc(NC(=O)CSCCO)n1 23.2%
Cc1ccc(CNC(=O)COC(=O)c2cc3c(s2)CCC(C)C3)cc1 (centres undefined) 0.58%
C#CCOCCOCCOCCNc1nc(N2CCN(C(=O)Cn3cc(CCCN=C(N)N)nn3)CC2)nc(N2CCN(C(=O)[C@H](CCCCN)n3cc(CCCC)nn3)CC2)n1 10.3%
O=C(NC1CC1)c1scc2c1OCCO2 -3.94%
COc1ccc(CNC(=O)C/C(C)=N/NC(=O)Cc2ccc(OC)c(OC)c2)cc1 9.86%
COc1ccc(CC(=O)N/N=C(\C)CC(=O)Nc2ccc3c(c2)OCCO3)cc1OC 8.47%
COc1cc(NC(=O)C/C(C)=N/NC(=O)C(OC)c2ccccc2)c(OC)cc1Cl (centres undefined) 7.44%
COC(C(=O)Nc1ccc(NC(=O)C(OC)c2ccccc2)cc1)c1ccccc1 (centres undefined) 0.71%
CC(=O)NC(C)Cc1cn(Cc2ccccc2)c2ccccc12 (centres undefined) 19.1%
COC(=O)c1sc(NC(=O)c2cccc([N+](=O)[O-])c2)c(C(N)=O)c1C 9.65%
Cc1ccccc1CNCCCSc1ncccn1 11.1%
COc1ccc(CN2CCCCCC2)c(C)c1C 12.7%
CC(C)(C)c1cc2nc(N)nc(N)n2n1 8.32%
O=C(Nc1ccccc1Cl)c1ccc(COc2ccc3c(c2)CCC3)cc1 20.5%
CN(C(=O)CC(NC(=O)c1ccccc1Cl)c1ccccc1)c1ccccc1 (centres undefined) 12.8%
COc1cc2cccc(OC)c(=O)c2c(O)c1OC 2.12%
COc1cc2ccc3c(CCN(C)C)cc(OC)c(OC)c3c2cc1OC 6.37%
CC(=O)Nc1ccc(S(=O)(=O)Oc2ccccc2N2CCCCC2)cc1 2.71%
Cc1ccc(/C=N\NC(=O)CC(=O)NCCc2ccccc2)cc1 7.24%
CCOc1ccc(/C=N\NC(=O)CC(=O)NCCc2ccccc2)cc1 4.85%
CCOc1cc(/C=N/NC(=O)C(=O)N/N=C/c2ccc(O)c(OCC)c2)ccc1O 8.63%
CCOc1cc(/C=N/NC(=O)C2CCCC2)ccc1O 36.2%
COc1ccc(/C=N/NC(=O)CC(=O)NCCc2ccccc2)cc1OC -5.15%
COc1ccccc1/C=N/NC(=O)CC(=O)NCCc1ccccc1 9.39%
COc1cc(/C=N/n2cnnc2)ccc1OC(=O)c1cccnc1 27.4%
COc1cc(/C=N/n2cnnc2)ccc1OC(=O)c1ccco1 24.8%
